# Test results published in the supplement of paper PMC10037445.
# Over roughly 2,900 compounds, “IRF Lucia reporter activity, fold change vs agonist alone” has its median near 0.9; the highest 2% begin near 2.8. The entries come from a sample that favours the highest values as a whole.
# Key:
# RAW-Dual [1] = experiment: IRF Lucia reporter activity, fold change vs agonist alone; cytotoxicity flag (confluency mask): not cytotoxic; higher = enhanced IRF activity
# Summary of the method: (§1)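 Cytotoxic wells were those whose IncuCyte confluency was below 70% of agonist controls in both mask sets. The cells were RAW-Dual macrophages at 50,000 cells/well in DMEM on 384-well plates, dosed with 50 nL of library stock by pin tool, stimulated with a PRR agonist 1 h later, and kept at 37 °C, 5% CO2 for 20 hours. IRF and NF-κB reporter activity, as fold change over agonist-alone wells, came from supernatant read by QuantiLuc luminescence and QuantiBlue absorbance, respectively.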
# RAW-Dual [2] = experiment: IRF Lucia reporter activity, fold change vs agonist alone; higher = enhanced IRF activity; settings: agonist: MPLA (TLR4) […]
# Summary of the method: as §1
# RAW-Dual [3] = experiment: IRF Lucia reporter activity, fold change vs agonist alone; cytotoxicity flag (confluency mask): cytotoxic (confluency <70% of control); higher = enhanced IRF activity
# Summary of the method: as §1
# [4] = agonist: 3'3'-cGAMP (STING) 10 ug/mL
# [5] = library stock concentration (final ~1000-fold dilution): 10 mM, cytotoxicity flag (confluency mask): not cytotoxic
compound,measurement,setting,value
NC(=O)C(CCC(F)(F)F)N(Cc1ccc(-c2ncon2)cc1F)S(=O)(=O)c1ccc(Cl)cc1 (stereo not given) (library stock concentration (final ~1000-fold dilution): 10 mM),IRF Lucia reporter activity,RAW-Dual [1]; [4],0.94
same,IRF Lucia reporter activity,RAW-Dual [1]; agonist: LPS (TLR4) 0.1 ug/mL,1.56
NC(=O)C(CCC(F)(F)F)N(Cc1ccc(-c2ncon2)cc1F)S(=O)(=O)c1ccc(Cl)cc1 (stereo not given),IRF Lucia reporter activity,RAW-Dual [2]; [5],1.3
CC1COCCN1c1cc(C2(S(C)(=N)=O)CC2)nc(-c2ccnc3[nH]ccc23)n1 (stereo not given) (library stock concentration (final ~1000-fold dilution): 10 mM),IRF Lucia reporter activity,RAW-Dual [1]; [4],0.193
same,IRF Lucia reporter activity,RAW-Dual [1]; agonist: LPS (TLR4) 0.1 ug/mL,1.39
COc1cc(C=CC(=O)OCC[N+](C)(C)C)cc(OC)c1O (library stock concentration (final ~1000-fold dilution): 10 mM),IRF Lucia reporter activity,RAW-Dual [1]; [4],0.894
same,IRF Lucia reporter activity,RAW-Dual [1]; agonist: LPS (TLR4) 0.1 ug/mL,1.04
O=c1nc(N2CCOCC2)oc2c(-c3cccc4c3sc3ccccc34)cccc12 (library stock concentration (final ~1000-fold dilution): 10 mM),IRF Lucia reporter activity,RAW-Dual [1]; [4],0.298
same,IRF Lucia reporter activity,RAW-Dual [1]; agonist: LPS (TLR4) 0.1 ug/mL,1.03
O=c1cc(N2CCOCC2)oc2c(-c3cccc4c3sc3ccccc34)cccc12 (library stock concentration (final ~1000-fold dilution): 2 mM),IRF Lucia reporter activity,RAW-Dual [1]; [4],0.548
same,IRF Lucia reporter activity,RAW-Dual [1]; agonist: LPS (TLR4) 0.1 ug/mL,7.23
O=c1cc(N2CCOCC2)oc2c(-c3cccc4c3sc3ccccc34)cccc12,IRF Lucia reporter activity,"RAW-Dual [2]; library stock concentration (final ~1000-fold dilution): 2 mM, cytotoxicity flag (confluency mask): not cytotoxic",2.7
O=c1cc(N2CCOCC2)oc2c(-c3ccccc3)cccc12 (library stock concentration (final ~1000-fold dilution): 10 mM),IRF Lucia reporter activity,RAW-Dual [3]; [4],0.353
same,IRF Lucia reporter activity,RAW-Dual [3]; agonist: LPS (TLR4) 0.1 ug/mL,0.393
O=c1cc(N2CCOCC2)oc2c(-c3ccccc3)cccc12,IRF Lucia reporter activity,"RAW-Dual [2]; library stock concentration (final ~1000-fold dilution): 10 mM, cytotoxicity flag (confluency mask): cytotoxic (confluency <70% of control)",0.627
COc1ccc(C2OCC3C(c4ccc(OC)c(OC)c4)OCC23)cc1OC (stereo not given) (library stock concentration (final ~1000-fold dilution): 10 mM),IRF Lucia reporter activity,RAW-Dual [1]; [4],1.35
same,IRF Lucia reporter activity,RAW-Dual [1]; agonist: LPS (TLR4) 0.1 ug/mL,0.899
O=C(C=Cc1ccc(O)cc1)c1ccc(O)cc1O (library stock concentration (final ~1000-fold dilution): 10 mM),IRF Lucia reporter activity,RAW-Dual [1]; [4],0.252
same,IRF Lucia reporter activity,RAW-Dual [1]; agonist: LPS (TLR4) 0.1 ug/mL,0.535
COC(=O)C1=C(C)NC(C)=C(C(=O)OC(C)(C)CN(C)CCC(c2ccccc2)c2ccccc2)C1c1cccc([N+](=O)[O-])c1 (stereo not given) (library stock concentration (final ~1000-fold dilution): 10 mM),IRF Lucia reporter activity,RAW-Dual [1]; [4],0.134
same,IRF Lucia reporter activity,RAW-Dual [1]; agonist: LPS (TLR4) 0.1 ug/mL,1.96
COC(=O)C1=C(C)NC(C)=C(C(=O)OC(C)(C)CN(C)CCC(c2ccccc2)c2ccccc2)C1c1cccc([N+](=O)[O-])c1.Cl (stereo not given),IRF Lucia reporter activity,RAW-Dual [2]; [5],2.1
COC(=O)C1=C(C)NC(C)=C(C(=O)OC(C)(C)CN(C)CCC(c2ccccc2)c2ccccc2)C1c1cccc([N+](=O)[O-])c1.Cl (stereo not given) (library stock concentration (final ~1000-fold dilution): 10 mM),IRF Lucia reporter activity,RAW-Dual [1]; [4],0.139
same,IRF Lucia reporter activity,RAW-Dual [1]; agonist: LPS (TLR4) 0.1 ug/mL,3.23
COC(=O)C1=C(C)NC(C)=C(C(=O)OCCN(C)Cc2ccccc2)C1c1cccc([N+](=O)[O-])c1.Cl (stereo not given) (library stock concentration (final ~1000-fold dilution): 10 mM),IRF Lucia reporter activity,RAW-Dual [1]; [4],0.3
same,IRF Lucia reporter activity,RAW-Dual [1]; agonist: LPS (TLR4) 0.1 ug/mL,1.4
COC(=O)C1=C(C)NC(C)=C(C(=O)OCCN(C)Cc2ccccc2)C1c1cccc([N+](=O)[O-])c1.Cl (stereo not given),IRF Lucia reporter activity,RAW-Dual [2]; [5],1.12
COC(=O)C1=C(C)NC(C)=C(C(=O)OC(C)(C)CN(C)CCC(c2ccccc2)c2ccccc2)C1c1cccc([N+](=O)[O-])c1 (stereo not given),IRF Lucia reporter activity,RAW-Dual [2]; [5],2.39
COC(=O)c1ccc(O)c(NC(=O)COc2ccc(C34CC5CC(CC(C5)C3)C4)cc2)c1 (library stock concentration (final ~1000-fold dilution): 10 mM),IRF Lucia reporter activity,RAW-Dual [1]; [4],0.925
same,IRF Lucia reporter activity,RAW-Dual [1]; agonist: LPS (TLR4) 0.1 ug/mL,1.14
CC(C)Cc1ccc([C@@H](C)C(=O)O)cc1 (library stock concentration (final ~1000-fold dilution): 10 mM),IRF Lucia reporter activity,RAW-Dual [1]; [4],0.953
same,IRF Lucia reporter activity,RAW-Dual [1]; agonist: LPS (TLR4) 0.1 ug/mL,1.08
CCC(C)C(=O)OC1CC(C)C=C2C=CC(C)C(CCC3CC(O)CC(=O)O3)C21 (stereo not given),IRF Lucia reporter activity,RAW-Dual [2]; [5],0.744
CCC(C)C(=O)OC1CC(C)C=C2C=CC(C)C(CCC3CC(O)CC(=O)O3)C21 (stereo not given) (library stock concentration (final ~1000-fold dilution): 10 mM),IRF Lucia reporter activity,RAW-Dual [1]; [4],0.497
same,IRF Lucia reporter activity,RAW-Dual [1]; agonist: LPS (TLR4) 0.1 ug/mL,0.764
